# Reference: PubChem BioAssay
# For part of these data: Entries with a potency or affinity are not part of this list. Activity calls are given as the source filed them.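 Rule for the calls, unless noted: active = membrane potential signal rise above negative control mean plus 3 SD in both duplicates, also active in the earlier TRPC4 screen; inactive = the rest.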
# Key:
# [1] = system: TRPC4 beta (transient receptor potential cation channel C4), mouse; experiment: TRPC4 cation channel opening, retest – cell-based, Fluo4 calcium, HEK293 TRPC4beta/mu-opioid, duplicates, 10 µM, confirmation (AID 2426;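 active = fluorescence ratio normalized to control raised more than 50% in primary screen plus both repeat runs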); settings: Fluo4 calcium fluorescence, at 10 µM; stronger effect = higher value
# [2] = system: transient receptor potential cation channel C4 beta (TRPC4), mouse; experiment: TRPC4 cation channel opening, second retest – cell-based, second round, Fluo4, HEK293 TRPC4beta/mu-opioid, 1 µM, confirmation (AID 2461;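 active = primary screen active and over 50% activation in each of two duplicate runs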); settings: Fluo4 calcium fluorescence, at 1 µM; stronger effect = higher value
# [3] = system: TRPC4 (transient receptor potential cation channel C4 beta), mouse; experiment: potentiation of DAMGO EC20 TRPC4 response – cell-based, second round, Fluo-4, HEK293 TRPC4beta/mu-opioid, 1 µM, confirmation (AID 2554;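 active = primary screen hit whose fluorescence ratio, in both repeats, exceeds the weak agonist control mean by 3 SD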); settings: DAMGO EC20, Fluo-4 calcium flux, at 1 µM; stronger effect = higher value
# [4] = system: TRPC4 beta (transient receptor potential cation channel C4), mouse; experiment: potentiation of DAMGO EC20 TRPC4 response – cell-based, Fluo-4, HEK293 TRPC4beta/mu-opioid, confirmation (AID 2555;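 active = primary screen hit whose calcium fluorescence ratio, in both repeats, exceeds the weak agonist control mean by 3 SD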); settings: DAMGO EC20, Fluo-4 calcium flux, at 10 µM; stronger effect = higher value
# [5] = biological target: Short transient receptor potential channel 4 (Mus musculus) (UniProt Q9QUQ5); experiment: blockers of DAMGO-evoked TRPC4 calcium flux – cell-based, Fluo4, HEK293 TRPC4beta/mu-opioid, confirmation (AID 2636;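 active = calcium signal cut by more than 3 SD below the full-agonist control yet still positive, in both repeats and the earlier primary screen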); settings: at 10 µM; stronger effect = higher value
# [6] = biological target: Short transient receptor potential channel 4 (Mus musculus) (UniProt Q9QUQ5); experiment: blockers of DAMGO-evoked TRPC4 calcium flux – cell-based, second round, Fluo4, HEK293 TRPC4beta/mu-opioid, 1 µM, confirmation (AID 2637;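 active = calcium signal ratio cut to more than 3 SD under the fully stimulated control mean yet still positive, in both repeats and the primary screen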); settings: at 1 µM; stronger effect = higher value
# [7] = biological target: Short transient receptor potential channel 4 (Mus musculus) (UniProt Q9QUQ5); experiment: calcium entry via TRPC4 opening agents – cell-based, HEK293 TRPC4/mu-opioid, Fluo-4 calcium, dose response (AID 434937;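 active = primary screen activator hit with a dose response curve and TRPC4 channel activation at any tested dose; inactive = no activation, no dose response, or not a primary hit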)
# [8] = biological target: Short transient receptor potential channel 4 (Mus musculus) (UniProt Q9QUQ5); experiment: potentiation of DAMGO-evoked TRPC4 calcium signal – cell-based, HEK293 TRPC4/mu-opioid, Fluo-4 calcium, EC20 DAMGO, dose response (AID 434941;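 active = earlier screen potentiator hit that boosts the TRPC4 ion channel at some dose, with a dose response; inactive = no potentiation, no dose response, or not a prior hit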;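 note: calcium entry triggered by an EC20 dose of DAMGO at the co-expressed mu-opioid receptor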)
# [9] = biological target: Short transient receptor potential channel 4 (Mus musculus) (UniProt Q9QUQ5); experiment: block of DAMGO-driven TRPC4 calcium entry – cell-based, HEK293 TRPC4/mu-opioid, Fluo-4 calcium, dose response (AID 434942;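 active = primary screen inhibitor hit that blocks the TRPC4 channel at some tested dose, yielding a dose curve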)
# [10] = biological target: Short transient receptor potential channel 6 (Mus musculus) (UniProt Q61143); experiment: TRPC6 blockade by TRPC4 inhibitor hits – cell-based, HEK293, membrane potential dye, duplicate, selectivity assay for TRPC4 inhibitor project, confirmation (AID 434948;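 active = active in primary screen and both duplicates, each dropping signal beyond three positive-control SD with fluorescence still positive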); settings: HEK293 TRPC6, membrane potential dye fluorescence, at 10 µM, stimulated with maximal-effect acetylcholine; stronger effect = higher value
# [11] = biological target: Short transient receptor potential channel 6 (Mus musculus) (UniProt Q61143); experiment: TRPC6 opening by TRPC4 activator hits – cell-based, HEK293, membrane potential dye, duplicate, selectivity assay for TRPC4 activator project, confirmation (AID 434950); settings: HEK293 TRPC6, membrane potential fluorescence, at 10 µM; activation: stronger effect = higher value; outcome: activation;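 for activation: 0% = buffer only wells and 100% = acetylcholine maximal-effect wells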
# [12] = biological target: Short transient receptor potential channel 6 (Mus musculus) (UniProt Q61143); experiment: positive modulators of mouse TRPC6 channel – HEK293 cells, membrane potential dye, duplicate, selectivity assay for TRPC4 potentiator project, confirmation (AID 434952;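 active = compound raising the membrane signal above positive-control mean plus 3 SD in both repeats, and a primary screen hit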); settings: HEK293 TRPC6, membrane potential dye fluorescence, at 10 µM, maximal acetylcholine added after compound; stronger effect = higher value
# [13] = biological target: Short transient receptor potential channel 4 (Mus musculus) (UniProt Q9QUQ5); experiment: calcium flux activators in TRPC4/5HT1a cells, counter-screen for TRPC4 activator project, cell-based, second counter screen, HEK293 TRPC4/5HT1a, Fluo-4 (AID 434977;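 active = calcium signal rise above buffer-control mean plus 5 SD in both duplicates, and also a hit in the primary screen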); settings: Fluo-4 calcium flux, at 10 µM; stronger effect = higher value
# [14] = serotonin-gated TRPC4 signal block – cell-based, second counter screen, HEK293 TRPC4/5HT1a, Fluo-4, counter-screen for TRPC4 inhibitor project, confirmation (AID 434978;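 active = primary screen active whose calcium signal fell more than 3 SD beyond the full-serotonin control mean in both duplicate plates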;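 for outcome: serotonin given first at submaximal then at maximal dose after compound preincubation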); settings: Fluo-4 calcium flux, at 10 µM, serotonin added to trigger calcium flux; stronger effect = higher value
# [15] = system: TRPC4 (mouse), co-expressed with 5HT1a in HEK293; experiment: enhancement of serotonin-evoked TRPC4 response – cell-based, second counter screen, HEK293 TRPC4/5HT1a, Fluo-4, counter-screen for TRPC4 potentiator project, confirmation (AID 434979;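 active = signal rise over 3 SD above mean of control wells given weak agonist, in both repeats and first screen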); settings: Fluo-4 calcium flux, at 10 µM, serotonin added at its EC20 dose; stronger effect = higher value
# [16] = nonspecific calcium rise without TRPC4 – cell-based, HEK293 mu-opioid receptor line, counter-screen for TRPC4 activator project, confirmation (AID 449723;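 active = hit in primary screen, with calcium signal over 5 SD above buffer well mean in both duplicates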;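 note: counter screen cells carry the mu-opioid receptor alone and lack TRPC4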); settings: HEK293 mu-opioid cells, Fluo-4 calcium fluorescence, at 10 µM; stronger effect = higher value
# [17] = nonspecific potentiation of DAMGO calcium response – cell-based, HEK293 mu-opioid receptor line, counter-screen for TRPC4 allosteric potentiator project, confirmation (AID 449724;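 active = calcium signal rise more than 3 SD above the low-dose agonist control mean, in both duplicate plates and the primary screen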); settings: HEK293 mu-opioid receptor cells, Fluo-4 calcium flux, at 10 µM, compound added before EC20 DAMGO stimulus; stronger effect = higher value
# Short transient receptor potential channel 4 (Mus musculus), sequence (Q9QUQ5 whole entry, looked up): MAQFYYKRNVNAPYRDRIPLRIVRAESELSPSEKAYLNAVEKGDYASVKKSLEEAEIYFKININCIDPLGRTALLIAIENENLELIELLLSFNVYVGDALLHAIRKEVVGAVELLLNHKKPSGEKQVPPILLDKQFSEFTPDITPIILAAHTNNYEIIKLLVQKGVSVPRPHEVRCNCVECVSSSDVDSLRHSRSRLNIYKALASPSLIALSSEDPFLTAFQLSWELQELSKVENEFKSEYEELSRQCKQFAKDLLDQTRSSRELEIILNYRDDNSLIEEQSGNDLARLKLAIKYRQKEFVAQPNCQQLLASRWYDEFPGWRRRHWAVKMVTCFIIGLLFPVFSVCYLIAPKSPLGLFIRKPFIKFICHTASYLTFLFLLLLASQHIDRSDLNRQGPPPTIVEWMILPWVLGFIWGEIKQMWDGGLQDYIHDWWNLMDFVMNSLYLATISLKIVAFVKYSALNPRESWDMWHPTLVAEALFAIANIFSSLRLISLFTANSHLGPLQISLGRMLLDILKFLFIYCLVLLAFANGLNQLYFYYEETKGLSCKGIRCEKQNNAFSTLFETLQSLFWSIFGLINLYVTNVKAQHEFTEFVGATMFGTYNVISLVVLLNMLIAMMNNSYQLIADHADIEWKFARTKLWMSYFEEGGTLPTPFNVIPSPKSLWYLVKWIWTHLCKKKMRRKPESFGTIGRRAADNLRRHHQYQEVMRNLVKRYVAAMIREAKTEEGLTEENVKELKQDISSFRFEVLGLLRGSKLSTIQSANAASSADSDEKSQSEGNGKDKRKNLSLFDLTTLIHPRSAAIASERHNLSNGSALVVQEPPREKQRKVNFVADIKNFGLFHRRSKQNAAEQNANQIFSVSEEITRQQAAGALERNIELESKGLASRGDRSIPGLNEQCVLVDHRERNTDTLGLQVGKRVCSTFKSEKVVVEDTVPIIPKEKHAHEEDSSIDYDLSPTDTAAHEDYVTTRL
# Short transient receptor potential channel 6 (Mus musculus), sequence (Q61143 whole entry, looked up): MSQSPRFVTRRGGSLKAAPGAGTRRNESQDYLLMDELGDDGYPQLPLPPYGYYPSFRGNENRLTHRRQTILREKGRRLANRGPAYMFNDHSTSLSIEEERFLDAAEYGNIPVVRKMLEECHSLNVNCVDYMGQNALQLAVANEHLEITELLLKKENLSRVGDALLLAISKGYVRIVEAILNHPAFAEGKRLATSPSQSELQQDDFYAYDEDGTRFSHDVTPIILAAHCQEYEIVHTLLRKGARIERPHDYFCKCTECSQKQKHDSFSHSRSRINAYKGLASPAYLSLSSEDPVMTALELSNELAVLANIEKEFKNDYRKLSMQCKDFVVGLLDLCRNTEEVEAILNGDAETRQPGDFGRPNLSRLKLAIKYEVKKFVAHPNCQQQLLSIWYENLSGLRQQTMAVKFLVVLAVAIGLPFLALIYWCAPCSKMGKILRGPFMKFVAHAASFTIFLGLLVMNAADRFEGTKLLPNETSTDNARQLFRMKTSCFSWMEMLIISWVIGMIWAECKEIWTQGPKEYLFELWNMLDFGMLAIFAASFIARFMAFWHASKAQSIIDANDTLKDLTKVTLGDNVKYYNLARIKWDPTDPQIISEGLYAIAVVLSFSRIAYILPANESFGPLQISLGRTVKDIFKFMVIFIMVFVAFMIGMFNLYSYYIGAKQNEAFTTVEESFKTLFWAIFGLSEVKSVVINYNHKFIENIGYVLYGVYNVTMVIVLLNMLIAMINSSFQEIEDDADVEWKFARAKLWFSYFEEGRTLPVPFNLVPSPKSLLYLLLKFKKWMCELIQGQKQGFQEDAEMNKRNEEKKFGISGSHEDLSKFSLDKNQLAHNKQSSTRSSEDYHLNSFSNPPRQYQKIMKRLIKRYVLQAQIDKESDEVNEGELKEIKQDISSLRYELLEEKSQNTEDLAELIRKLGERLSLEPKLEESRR
compound,measurement,setting,value
COc1cc(/C=C2\C(=N)N3N=C(S(C)(=O)=O)SC3=NC2=O)ccc1OC(=O)c1cccs1,outcome,[1],inactive
same,outcome,[2],inactive
same,outcome,[3],inactive
same,outcome,[4],inactive
same,inhibition,[5],86% (active)
same,outcome,[6],inactive
same,outcome,[7],inactive
same,outcome,[8],inactive
same,outcome,[9],inactive
same,outcome,[10],inactive
same,outcome,[11],inactive
same,outcome,[12],inactive
same,outcome,[13],inactive
same,outcome,[14],inactive
same,outcome,[15],inactive
same,outcome,[16],inactive
same,outcome,[17],inactive
CCn1c(/C=C/Nc2ccccc2)[n+](CC)c2ccc(Cl)cc21,outcome,[1],inactive
same,outcome,[2],inactive
same,outcome,[3],inactive
same,outcome,[4],inactive
same,outcome,[5],inactive
same,outcome,[6],inactive
same,outcome,[7],inactive
same,outcome,[8],inactive
same,outcome,[9],inactive
same,outcome,[10],inactive
same,outcome,[11],inactive
same,outcome,[12],inactive
same,outcome,[13],inactive
same,outcome,[14],inactive
same,outcome,[15],inactive
same,outcome,[16],inactive
same,outcome,[17],inactive
COc1ccc(Cl)c2sc(N(CCN(C)C)C(=O)c3ccc4c(c3)OCCO4)nc12,outcome,[1],inactive
same,outcome,[2],inactive
same,potentiation,[3],9% (active)
same,potentiation,[4],26% (active)
same,outcome,[5],inactive
same,outcome,[6],inactive
same,outcome,[7],inactive
same,outcome,[8],inactive
same,outcome,[9],inactive
same,outcome,[10],inactive
same,outcome,[11],inactive
same,outcome,[12],inactive
same,outcome,[13],inactive
same,outcome,[14],inactive
same,outcome,[15],inactive
same,outcome,[16],inactive
same,outcome,[17],inactive
CCCC(=O)N/C(N)=N/c1nc(C)c2ccccc2n1,outcome,[1],inactive
same,outcome,[2],inactive
same,potentiation,[3],9% (active)
same,outcome,[4],inactive
same,outcome,[5],inactive
same,outcome,[6],inactive
same,outcome,[7],inactive
same,outcome,[8],inactive
same,outcome,[9],inactive
same,outcome,[10],inactive
same,outcome,[11],inactive
same,outcome,[12],inactive
same,outcome,[13],inactive
same,outcome,[14],inactive
same,potentiation,[15],10% (active)
same,outcome,[16],inactive
same,outcome,[17],inactive
COc1ccc(-n2cc(CNCc3cnc4ccccn34)c(-c3cccc(F)c3)n2)cc1,outcome,[1],inactive
same,outcome,[2],inactive
same,outcome,[3],inactive
same,outcome,[4],inactive
same,outcome,[5],inactive
same,outcome,[6],inactive
same,outcome,[7],inactive
same,outcome,[8],inactive
same,outcome,[9],inactive
same,outcome,[10],inactive
same,outcome,[11],inactive
same,outcome,[12],inactive
same,outcome,[13],inactive
same,outcome,[14],inactive
same,outcome,[15],inactive
same,outcome,[16],inactive
same,outcome,[17],inactive
CSc1ccccc1OC1CCN(Cc2ccccc2)CC1,outcome,[1],inactive
same,outcome,[2],inactive
same,outcome,[3],inactive
same,outcome,[4],inactive
same,outcome,[5],inactive
same,outcome,[6],inactive
same,outcome,[7],inactive
same,outcome,[8],inactive
same,outcome,[9],inactive
same,outcome,[10],inactive
same,outcome,[11],inactive
same,outcome,[12],inactive
same,outcome,[13],inactive
same,outcome,[14],inactive
same,outcome,[15],inactive
same,outcome,[16],inactive
same,outcome,[17],inactive
COc1ccc(-c2cc(C(=O)N3CC(C)CC(C)C3)c3ccccc3n2)cc1 (stereo not given),outcome,[1],inactive
same,outcome,[2],inactive
same,outcome,[3],inactive
same,outcome,[4],inactive
same,outcome,[5],inactive
same,outcome,[6],inactive
same,outcome,[7],inactive
same,outcome,[8],inactive
same,outcome,[9],inactive
same,outcome,[10],inactive
same,outcome,[11],inactive
same,outcome,[12],inactive
same,outcome,[13],inactive
same,outcome,[14],inactive
same,outcome,[15],inactive
same,outcome,[16],inactive
same,outcome,[17],inactive
Cc1ccc(/C=N/NC(=O)C2COc3ccccc3O2)s1 (stereo not given),outcome,[1],inactive
same,outcome,[2],inactive
same,outcome,[3],inactive
same,outcome,[4],inactive
same,outcome,[5],inactive
same,outcome,[6],inactive
same,outcome,[7],inactive
same,outcome,[8],inactive
same,outcome,[9],inactive
same,outcome,[10],inactive
same,outcome,[11],inactive
same,outcome,[12],inactive
same,outcome,[13],inactive
same,outcome,[14],inactive
same,potentiation,[15],22.2% (active)
same,outcome,[16],inactive
same,outcome,[17],inactive
COc1cccc(N2C(=O)CC(N3CCN(CCN=CC4=C(O)CC(C)(C)CC4=O)CC3)C2=O)c1 (stereo not given),outcome,[1],inactive
same,outcome,[2],inactive
same,outcome,[3],inactive
same,outcome,[4],inactive
same,outcome,[5],inactive
same,outcome,[6],inactive
same,outcome,[7],inactive
same,outcome,[8],inactive
same,outcome,[9],inactive
same,outcome,[10],inactive
same,outcome,[11],inactive
same,outcome,[12],inactive
same,outcome,[13],inactive
same,outcome,[14],inactive
same,potentiation,[15],15.8% (active)
same,outcome,[16],inactive
same,outcome,[17],inactive
O=C(C1=C[C@H](c2ccc(C(F)(F)F)cc2)C[C@H](OCCCCO)O1)N1CCOCC1,outcome,[1],inactive
same,outcome,[2],inactive
same,outcome,[3],inactive
same,outcome,[4],inactive
same,outcome,[5],inactive
same,outcome,[6],inactive
same,outcome,[7],inactive
same,outcome,[8],inactive
same,outcome,[9],inactive
same,outcome,[10],inactive
same,activation,[11],27.5% (active)
same,outcome,[12],inactive
same,outcome,[13],inactive
same,outcome,[14],inactive
same,outcome,[15],inactive
same,outcome,[16],inactive
same,outcome,[17],inactive
CCN(C(=O)c1cnc(NC(C)C)cc1C(F)(F)F)c1ccc(Cl)cc1Cl,outcome,[1],inactive
same,outcome,[2],inactive
same,outcome,[3],inactive
same,outcome,[4],inactive
same,inhibition,[5],91% (active)
same,outcome,[6],inactive
same,outcome,[7],inactive
same,outcome,[8],inactive
same,outcome,[9],inactive
same,outcome,[10],inactive
same,outcome,[11],inactive
same,outcome,[12],inactive
same,outcome,[13],inactive
same,inhibition,[14],44.8% (active)
same,outcome,[15],inactive
same,outcome,[16],inactive
same,outcome,[17],inactive
CC(=O)c1ccc(N2CCN(C(=O)CCS(=O)(=O)c3ccc4c(c3)NC(=O)CS4)CC2)cc1,outcome,[1],inactive
same,outcome,[2],inactive
same,outcome,[3],inactive
same,outcome,[4],inactive
same,outcome,[5],inactive
same,outcome,[6],inactive
same,outcome,[7],inactive
same,outcome,[8],inactive
same,outcome,[9],inactive
same,outcome,[10],inactive
same,outcome,[11],inactive
same,outcome,[12],inactive
same,outcome,[13],inactive
same,outcome,[14],inactive
same,potentiation,[15],20.9% (active)
same,outcome,[16],inactive
same,outcome,[17],inactive
CCOCCCn1c(=S)[nH]c2cc(C(=O)NCCCN(CC)CC)ccc2c1=O,outcome,[1],inactive
same,outcome,[2],inactive
same,potentiation,[3],18% (active)
same,potentiation,[4],10% (active)
same,outcome,[5],inactive
same,outcome,[6],inactive
same,outcome,[7],inactive
same,outcome,[8],inactive
same,outcome,[9],inactive
same,outcome,[10],inactive
same,outcome,[11],inactive
same,outcome,[12],inactive
same,outcome,[13],inactive
same,outcome,[14],inactive
same,potentiation,[15],16.1% (active)
same,outcome,[16],inactive
same,outcome,[17],inactive
C/C(=N\N1CCN(C)CC1)c1ccc(Cl)c(Cl)c1,outcome,[1],inactive
same,outcome,[2],inactive
same,outcome,[3],inactive
same,outcome,[4],inactive
same,outcome,[5],inactive
same,outcome,[6],inactive
same,outcome,[7],inactive
same,outcome,[8],inactive
same,outcome,[9],inactive
same,outcome,[10],inactive
same,outcome,[11],inactive
same,outcome,[12],inactive
same,outcome,[13],inactive
same,outcome,[14],inactive
same,potentiation,[15],13.3% (active)
same,outcome,[16],inactive
same,outcome,[17],inactive
COc1ccc(CCNC(=O)C2CCN(C(=O)c3ccc(C(C)(C)C)cc3)CC2)cc1,outcome,[1],inactive
same,outcome,[2],inactive
same,outcome,[3],inactive
same,outcome,[4],inactive
same,outcome,[5],inactive
same,outcome,[6],inactive
same,outcome,[7],inactive
same,outcome,[8],inactive
same,outcome,[9],inactive
same,outcome,[10],inactive
same,outcome,[11],inactive
same,outcome,[12],inactive
same,outcome,[13],inactive
same,outcome,[14],inactive
same,outcome,[15],inactive
same,outcome,[16],inactive
same,outcome,[17],inactive
